One test has as its target HOXB9 (Homo sapiens, UniProt P17482 171-250, R186Q). The experiment in a line: PBM; 200 nM protein, PBS. The following applies: dsDNA, one strand shown.
Chain of HOXB9 (P17482 171-250 R186Q): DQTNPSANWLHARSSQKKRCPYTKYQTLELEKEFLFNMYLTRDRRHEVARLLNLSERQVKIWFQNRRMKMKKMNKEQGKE
Chain of HOXA2 (Homo sapiens, UniProt O43364 129-215, Y150S) (O43364 129-215 Y150S): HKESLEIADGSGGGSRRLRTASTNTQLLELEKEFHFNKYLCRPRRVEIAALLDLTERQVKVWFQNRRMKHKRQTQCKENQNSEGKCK
For the sequence AATTGCTA, the binding signal is 10.6 upbm affinity estimate (log intensity, higher = more binding, comparable within an allelic series).

Turning to CATTTAAA, the binding signal is 10.6 upbm affinity estimate (log intensity, higher = more binding, comparable within an allelic series).

Take ATTACGTC: the binding signal is 10.2 upbm affinity estimate (log intensity, higher = more binding, comparable within an allelic series).

As to ATATAGTA, the binding signal was 10.1 upbm affinity estimate (log intensity, higher = more binding, comparable within an allelic series).

On to CACACTAA, for which the binding signal is 9.82 upbm affinity estimate (log intensity, higher = more binding, comparable within an allelic series).

Turning to AAGCAATA, the binding signal is 10.1 upbm affinity estimate (log intensity, higher = more binding, comparable within an allelic series).

With TAACTTAA, the binding signal is 10.1 upbm affinity estimate (log intensity, higher = more binding, comparable within an allelic series).

With CCTATTTA, the binding signal was 10.2 upbm affinity estimate (log intensity, higher = more binding, comparable within an allelic series).

In the case of AATGTGAA, the binding signal is 9.94 upbm affinity estimate (log intensity, higher = more binding, comparable within an allelic series).

On to TAATAGTA, for which the binding signal was 10.8 upbm affinity estimate (log intensity, higher = more binding, comparable within an allelic series).

Another test has as its target HOXA2 (Homo sapiens, UniProt O43364 129-215, Y150S). The experiment in a line: PBM; 200 nM protein, PBS. The settings on record: dsDNA, one strand shown.
Turning to ACAACTTA, the binding signal is 10.7 upbm affinity estimate (log intensity, higher = more binding, comparable within an allelic series).

As to ATCATCTG, the binding signal is 10.7 upbm affinity estimate (log intensity, higher = more binding, comparable within an allelic series).

Consider AGATGACC, for which the binding signal was 10.5 upbm affinity estimate (log intensity, higher = more binding, comparable within an allelic series).

As to AACTAAAA, the binding signal was 10.6 upbm affinity estimate (log intensity, higher = more binding, comparable within an allelic series).

For the sequence ATTTCATC, the binding signal was 10.6 upbm affinity estimate (log intensity, higher = more binding, comparable within an allelic series).

Turning to AATTGGGC, the binding signal was 10.6 upbm affinity estimate (log intensity, higher = more binding, comparable within an allelic series).

Regarding CTATTCAA, the binding signal was 10.8 upbm affinity estimate (log intensity, higher = more binding, comparable within an allelic series).

With ATCAGAAA, the binding signal was 10.6 upbm affinity estimate (log intensity, higher = more binding, comparable within an allelic series).

With GACCATCA, the binding signal was 10.6 upbm affinity estimate (log intensity, higher = more binding, comparable within an allelic series).

In the case of CATCTACG, the binding signal was 10.7 upbm affinity estimate (log intensity, higher = more binding, comparable within an allelic series).

For AAATCAGC, the binding signal is 10.7 upbm affinity estimate (log intensity, higher = more binding, comparable within an allelic series).

In a further test the target is HOXA2 (Homo sapiens, UniProt O43364 129-215). The experiment in a line: PBM; 200 nM protein, PBS. The settings on record: dsDNA, one strand shown.
Chain of HOXA2 (Homo sapiens, UniProt O43364 129-215) (O43364 129-215): as the sequence (O43364 129-215 Y150S) above, with S22Y counted along it
On to AGGTTGAT, for which the binding signal is 9.03 upbm affinity estimate (log intensity, higher = more binding, comparable within an allelic series).

For the sequence ACTCGTAA, the binding signal is 9.32 upbm affinity estimate (log intensity, higher = more binding, comparable within an allelic series).

AGATGTAA: the binding signal is 9.27 upbm affinity estimate (log intensity, higher = more binding, comparable within an allelic series).

In the case of GTTTGCAA, the binding signal was 8.78 upbm affinity estimate (log intensity, higher = more binding, comparable within an allelic series).

Regarding ACAACTTA, the binding signal is 9.5 upbm affinity estimate (log intensity, higher = more binding, comparable within an allelic series).

Take ATCATCTG: the binding signal is 9.72 upbm affinity estimate (log intensity, higher = more binding, comparable within an allelic series).

For CCTATCAG, the binding signal was 8.67 upbm affinity estimate (log intensity, higher = more binding, comparable within an allelic series).

On to AAAAATTG, for which the binding signal was 8.94 upbm affinity estimate (log intensity, higher = more binding, comparable within an allelic series).

Regarding TATCAAAA, the binding signal is 8.82 upbm affinity estimate (log intensity, higher = more binding, comparable within an allelic series).

Turning to AACTATTG, the binding signal was 8.91 upbm affinity estimate (log intensity, higher = more binding, comparable within an allelic series).

For AGATGACC, the binding signal is 9.29 upbm affinity estimate (log intensity, higher = more binding, comparable within an allelic series).

On to AAACTTAA, for which the binding signal was 8.97 upbm affinity estimate (log intensity, higher = more binding, comparable within an allelic series).

Regarding TAAACATA, the binding signal was 8.55 upbm affinity estimate (log intensity, higher = more binding, comparable within an allelic series).

Consider AACTAAAA, for which the binding signal was 8.87 upbm affinity estimate (log intensity, higher = more binding, comparable within an allelic series).

As for ATTTCATC, the binding signal is 8.75 upbm affinity estimate (log intensity, higher = more binding, comparable within an allelic series).

As to AATTGGGC, the binding signal is 9.35 upbm affinity estimate (log intensity, higher = more binding, comparable within an allelic series).

Regarding AAACATAA, the binding signal is 9.53 upbm affinity estimate (log intensity, higher = more binding, comparable within an allelic series).

Regarding CTATTCAA, the binding signal was 9.17 upbm affinity estimate (log intensity, higher = more binding, comparable within an allelic series).

With ATCAGAAA, the binding signal is 8.63 upbm affinity estimate (log intensity, higher = more binding, comparable within an allelic series).

On to CATTTTAC, for which the binding signal is 8.85 upbm affinity estimate (log intensity, higher = more binding, comparable within an allelic series).

Regarding GACCATCA, the binding signal is 9.24 upbm affinity estimate (log intensity, higher = more binding, comparable within an allelic series).

For CATCTACG, the binding signal is 9.05 upbm affinity estimate (log intensity, higher = more binding, comparable within an allelic series).

On to AAATACCC, for which the binding signal is 8.99 upbm affinity estimate (log intensity, higher = more binding, comparable within an allelic series).

Turning to AAATCAGC, the binding signal is 9.43 upbm affinity estimate (log intensity, higher = more binding, comparable within an allelic series).

As to AGATAGAT, the binding signal was 8.71 upbm affinity estimate (log intensity, higher = more binding, comparable within an allelic series).

In the case of ATAGAAAT, the binding signal was 9.2 upbm affinity estimate (log intensity, higher = more binding, comparable within an allelic series).
